# Bioassay records as filed in PubChem.
# Methyltransferases – Primary Screen for Target Class Profiling of Small Molecule Inhibitors of Methyltransferases | purified enzyme, MTase-Glo SAH luminescence; active compounds read low | calls only at 40 µM | 3.9% of 25,000 active | AID 1745853, 2022; call rule not given here
#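 Each enzyme was assayed with SAM and its substrate. SAH formation detected by MTase-Glo luminescence; single-point 40 uM screen[…].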
# MTase-Glo counter – detection enzyme interference, methyltransferase counter-screen; shares compounds with Methyltransferases; MTase-Glo coupled enzymes, SAH conversion luminescence, no MTase; Potency, µM (titrated, usually from 57.3 µM), for the others: at the highest dose activity change, negative = inhibition, most hits filed as inhibitors; 6% of 180 active; active = well fitted inhibition curve with a large enough effect; note: potency is the fitted concentration of half-maximal effect
# * hit, by the source's call; i = inactive; ? = inconclusive; + = active, no number; [ ] = dose if it differs, or a comment. The sample as a whole holds a higher share of hits than the screen did. % is set by controls: 0 for no effect and ±100 for the full control effect.
SMILES,Methyltransferases,others
Cc1cccc(NC(=O)Cn2c(=O)oc3cc(S(=O)(=O)NCc4ccccc4)ccc32)c1,i,
COC(=O)c1ccc(CNC(=O)CC2c3cccnc3C(=O)N2c2ccccc2)cc1 (stereo unspecified),i,
O=C(NC1CCCCC1)c1nc[nH]c1C(=O)NCCc1c[nH]c2ccccc12,i,
CNS(=O)(=O)CCc1ccc2[nH]cc(C3CCN(C)CC3)c2c1,i,
COc1ccccc1N1CCN(CCN2C(=O)CC3(CCCC3)CC2=O)CC1,i,
CC(C)OCCCNC(=O)C1(C)Cn2c(cc3ccccc32)C(=O)N1Cc1ccccc1 (stereo unspecified),i,
CN1C[C@@H]2CC[C@H](CC1=O)N2C(=O)c1cnn2cc(CCO)cnc12,i,
CN1Cc2ccc(NCc3ccccc3)nc2C(C)(C(=O)Nc2ccccc2)C1 (stereo unspecified),i,
O=C(c1c[nH]c2ncccc12)N1CCC(Cc2ccccc2)CC1,i,
O=C(CCc1nnc2n(CCc3ccccc3)c(=O)c3ccccc3n12)NCCC1=CCCCC1,i,
O=C(CC1CCCC1)N1CCC(Nc2cccnc2)C1 (stereo unspecified),+,MTase-Glo counter=-6%
N#Cc1ccnc(N2C(=O)CC[C@H]2C(=O)N(c2cncc(F)c2)[C@H](C(=O)NC2CC(F)(F)C2)c2ccccc2Cl)c1,i,
Cn1cc(CN2CCCCCNC(=O)[C@@H]3CCC[C@@H]32)c2ccccc21,i,
O=[S+]1([O-])NC2(CCN(Cc3ccncc3)CC2)CNc2ccccc21,i,
CS(=O)(=O)N1CCc2c(-c3cnc(N)nc3)nc(N3CCOCC3)nc21,i,
CC1=NOC2(CCN(C(=O)c3ccccc3)C2)C1 (stereo unspecified),i,
Cc1ccccc1-c1[nH]nc2ncc(-c3c(C)noc3C)nc12,+,MTase-Glo counter=-4%[85.7 µM]
CC(C)n1nc(-c2ccc3oc(N)nc3c2)c2c(N)ncnc21,i,
CN(Cc1cccnc1)C(=O)c1n[nH]c2c1CN(Cc1cccnc1)CC2,i,
Cn1ncc2c(N3CCN(S(N)(=O)=O)CC3)nc(C3CCCC3)nc21,+,MTase-Glo counter=?
O=C(NC1CCCCC1)c1ccc2c(=O)n(Cc3ccccc3)c3nn(Cc4ccccc4)c(=O)n3c2c1,i,
CC(=O)Nc1cccc(-c2cc3c(cn2)CN(Cc2ccccc2)CCN3)c1,+,MTase-Glo counter=-2%[85.7 µM]
CN1CCN(C(=O)c2cc(-c3ccsc3)nc3c2cnn3C)CC1,i,
COc1cc2ncnc(N3CCC(Oc4cnc5ccccc5n4)C3)c2cc1OC (stereo unspecified),i,
Cc1csc(NC(=O)c2nc3c(o2)CCN(Cc2ccccc2F)CC3)n1,i,
CN(c1ccccc1)c1cc(=O)c2ccnc(-c3cncnc3)c2o1,i,
Clc1ccc2nsnc2c1NC1=NCCN1,i,
O=C(CCc1nnc2n(Cc3ccccc3)c(=O)c3ccccc3n12)N1CCN(C2CCCCC2)CC1,i,
CCC(C)NC(=O)c1ccc2c(=O)n(C(C)C)c3nn(Cc4cc(C)ccc4C)c(=O)n3c2c1 (stereo unspecified),i,
